Measured values taken from the supplement of paper PMC3334620.
Over roughly 33,000 sequences, “E-score (-0.5 to 0.5)” has its median near -0.035; the highest 2% begin near 0.34. This excerpt belongs to a sample that is enriched for the highest values.

biological target: T1, Mot3 (UniProt P54785); assay: PBM E-score (8-mer binding enrichment) (E-score (-0.5 to 0.5)); higher = stronger / more preferred TF binding; conditions: protein concentration: 200 nM; construct: GST-full length
T1 sequence: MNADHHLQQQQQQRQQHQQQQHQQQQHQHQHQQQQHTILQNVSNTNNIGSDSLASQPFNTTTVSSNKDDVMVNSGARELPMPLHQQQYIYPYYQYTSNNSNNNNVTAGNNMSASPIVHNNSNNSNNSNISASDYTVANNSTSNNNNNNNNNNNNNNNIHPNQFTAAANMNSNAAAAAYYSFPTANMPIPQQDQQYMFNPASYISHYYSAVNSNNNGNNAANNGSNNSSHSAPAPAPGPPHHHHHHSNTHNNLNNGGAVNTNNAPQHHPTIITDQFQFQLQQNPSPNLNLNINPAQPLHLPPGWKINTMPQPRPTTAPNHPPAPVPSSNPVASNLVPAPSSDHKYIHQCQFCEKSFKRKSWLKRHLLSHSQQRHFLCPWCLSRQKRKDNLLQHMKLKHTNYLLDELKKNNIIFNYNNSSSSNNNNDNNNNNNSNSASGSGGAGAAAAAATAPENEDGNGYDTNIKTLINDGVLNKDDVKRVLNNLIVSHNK
Experimental: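 Universal 'all 10-mer' protein binding microarrays (Agilent AMADID 015681) probed with GST-tagged S. cerevisiae TFs (full-length or DBD) made by in vitro transcription/translation (PURExpress), about 100-200 nM. Bound TF was detected with fluorescent anti-GST. Each ungapped 8-mer (which stands for itself and its reverse complement) is scored by the PBM enrichment score (E-score), a modified Wilcoxon-Mann-Whitney statistic from -0.5 to +0.5, computed with the Universal PBM Analysis Suite. Scale: above 0.35 generally sequence-specific binding.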

| Sequence | PBM E-score |
| --- | --- |
| ACGTAGGA | 0.184 |
| CAGGTATC | 0.056 |
| AAACGTGG | -0.0479 |
| ATAGGTAC | 0.406 |
| ACTTACAC | 0.217 |
| CTCTAACA | 0.0488 |
| GAACATGC | 0.202 |
| ATAGGTGC | 0.24 |
| TAACAGAA | 0.227 |
| AGGTACGA | 0.346 |
| AGGCACCG | 0.491 |
| ATGTATTC | 0.363 |
| ACTTGATA | 0.0522 |
| ATCGAAAG | -0.0284 |
| TAGCTAGA | -0.0751 |
| ACCGGCCG | -0.21 |
| CCTATTGA | 0.124 |
| GGAAACGA | 0.0799 |
| CGTTCCTA | 0.455 |
| CTATGAAC | 0.2 |
| AGGAGTAC | 0.171 |
| CCTTAAGG | 0.345 |
| CTTTCCTC | 0.0989 |
| ATGCCTTG | 0.267 |
| GCGCCTTA | 0.31 |

| Sequence | PBM E-score |
| --- | --- |
| CAAGGTAG | 0.0907 |
| CCCAGGAC | -0.288 |
| GAGGTACA | 0.192 |
| CGTGTCAC | 0.157 |
| ACGTGTAC | 0.343 |
| AGGAGGCC | -0.263 |
| GGAGCCAA | -0.117 |
| CCCTTGCG | -0.214 |
| CAAAGGAC | -0.189 |
| AATGTCTG | -0.0738 |
| TTGTAAAA | 0.321 |
| GTTAGGTA | 0.26 |
| GGGGCAAC | -0.0256 |
| GTGAGGAA | -0.106 |
| CCTTCAAC | 0.247 |
| ACCAGTAG | -0.0459 |
| CATGTACG | 0.239 |
| GCCTTGCC | 0.416 |
| GTACCTAA | 0.374 |
| CCGAGACG | -0.0781 |
| GTAGGCAA | 0.49 |
| CCGCAAGG | -0.128 |
| AGGAAAGG | 0.371 |
| CGTAGGAC | -0.166 |
| ACACAAGT | 0.164 |

| Sequence | PBM E-score |
| --- | --- |
| GGCCGGAC | -0.187 |
| CAGAAAAA | 0.0512 |
| CTCTAGCA | -0.0349 |
| ATCAATAA | 0.0626 |
| GAGGCAAC | 0.435 |
| TACAGGAA | 0.43 |
| CAACACGC | 0.322 |
| CCACGATA | -0.107 |
| AGGAACGG | 0.463 |
| ACGCTTAA | 0.114 |
| ATAGGGAT | 0.0533 |
| ACTAGGCG | 0.168 |
| TCATAACA | 0.255 |
| TGCCTTAA | 0.471 |
| GCTAGGCA | 0.446 |
| AACAGCAA | 0.0647 |
| CCTGCCTA | 0.244 |
| GGCGTGTA | 0.383 |
| GCCGTGCA | -0.0598 |
| CACACGTA | 0.208 |
| CTACCTAC | 0.188 |
| GCGTTCTA | -0.106 |
| ACTTTCCT | 0.383 |
| GAATGCAA | -0.0468 |
| AGTACCTA | 0.342 |

| Sequence | PBM E-score |
| --- | --- |
| CATGCCTA | 0.245 |
| GCATTACA | 0.35 |
| ATTACGCA | 0.354 |
| ATTTACAA | 0.363 |
| TATTTAAA | 0.231 |
| CGGCACAG | -0.274 |
| TCTTAACA | 0.346 |
| CCTATTAA | 0.273 |
| TCATTACA | 0.359 |
| ATCCGGTG | 0.0537 |
| GGGGCACA | -0.202 |
| AGGTACCC | 0.361 |
| CAGTTAAA | 0.0473 |
| AGCCAAAT | -0.0958 |
| ACGGTACT | -0.207 |
| CTTACGTA | 0.211 |
| TTACATAA | 0.408 |
| CTTTGTAC | 0.193 |
| GCACAGTA | -0.0809 |
| CTTGCCTA | 0.488 |
| CGACAGAA | -0.216 |
| GCGTTACC | 0.0266 |
